# Measured values from PubChem BioAssay (Tox21).
# Inconclusive results are not listed. A call without a number means that no potency is given here. Calls of active or inactive are those of the source. Unless noted, calls come from the whole dose curve; as a rule, active = well fitted cell-killing curve with a large enough effect in the repeat runs; inconclusive = weak or mixed curves, or effect the other way; inactive = flat fitted curve, though single readings scatter.
# Test system: not listed separately
# Assay: qHTS assay to identify small molecule agonists of the TGF-beta/Smad signaling pathway - cell viability counter screen (AID 1346829); note: top concentration of the series differs between compounds; nearly all actives have a fitted effect of over 45% in size
# Conditions: SBE-bla HEK293T viability, CellTiter-Glo luminescence, 5 h; series mostly up to 76.8 µM
# How it was run: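 After overnight seating at 37 C and 5% CO2, reporter cells got compounds for 5 hr and FRET substrate for 2 hr; cell viability then came from CellTiter-Glo luminescence.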
row,SMILES,Potency
1,O=C(CC(=O)c1ccccc1)c1ccccc1,inactive
2,CC(C)=CCCC(C)CC=O (centres undefined),inactive
3,CN(c1nccc(=O)[nH]1)C1CCN(c2nc3ccccc3n2Cc2ccc(F)cc2)CC1,inactive
4,CC1(C)CCC(C)(C)c2cc(NC(=O)c3ccc(C(=O)O)cc3)ccc21,inactive
5,CCCCOC(=O)c1ccccc1C(=O)OCC(CC)CCCC (centres undefined),inactive
6,O=C(c1ccccc1)c1ccc2n1CCC2C(=O)O (centres undefined),inactive
7,CCN(CC)C(C)CN1c2ccccc2Sc2ccccc21 (centres undefined),inactive
8,O=C(Nc1ccccc1)OCC(CN1CCCCC1)OC(=O)Nc1ccccc1 (centres undefined),inactive
9,CC(O)C1CCCCC1 (centres undefined),inactive
10,Cc1nc2ccccc2n1Cc1ccc(Cl)cc1,inactive
11,COCCCCCCCCOCCC[Si](C)(O[Si](C)(C)C)O[Si](C)(C)C,inactive
12,CCCCCCOC(=O)CCC,inactive
13,COCCO,inactive
14,C=C(C)C(=O)OCCN(C)C,inactive
15,CC(C)(C)c1ccc(S)cc1,inactive
16,CCOc1ccc2[nH]cc(C(=O)NCc3ccccc3)c(=O)c2n1,inactive
17,O=c1[nH]cnc2ccccc12,inactive
18,CN1CCN(C2=Nc3ccccc3Sc3ccc(Cl)cc32)CC1,inactive
19,CCC(C)N(C)C(=O)c1cc2ccccc2c(-c2ccccc2Cl)n1 (centres undefined),inactive

row,SMILES,Potency
1,Cc1ccccn1,inactive
2,N#Cc1c(F)cccc1F,inactive
3,S=C(S)NCCNC(=S)S,inactive
4,CN(C)CC/C=C1\c2ccccc2COc2ccccc21,inactive
5,O=C(O)Cc1cc(I)c(Oc2ccc(O)c(I)c2)c(I)c1,inactive
6,CC(=O)N(O)CCCCCNC(=O)CCC(=O)N(O)CCCCCNC(=O)CCC(=O)N(O)CCCCCN,inactive
7,O=S1(=O)c2cccc3cccc(c23)N1CCCN1CCN(c2ccc(F)cc2)CC1,inactive
8,C=CCCCCCC,inactive
9,O=C1CCCCCO1,inactive
10,FC(F)(F)C(F)(F)C(F)(F)C(F)(F)C(F)(F)C(F)(F)CCI,inactive
11,O=C(c1ccc(O)cc1)c1ccc(O)cc1,inactive
12,O=C(O)C(c1ccc(Cl)cc1)c1ccc(Cl)cc1,inactive
13,O=C(NS(=O)(=O)/C=C/c1cccs1)c1ccc(F)cc1Br,inactive
14,O=C(O)C1CCC(C(=O)O)CC1 (centres undefined),inactive
15,CC(=O)OC/C=C/c1ccccc1,inactive
16,c1ccc(-c2nc[nH]c2-c2ccccc2)cc1,inactive
17,CN1CCC(OC(c2ccccc2)c2ccccc2)CC1,inactive
18,CC(=O)OCCc1ccccc1,inactive
19,Cc1ccc(C(C)c2ccc(C)c(C)c2)cc1C,inactive

# Test system: not listed separately
# Assay: qHTS assay to identify small molecule agonists of the TGF-beta/Smad signaling pathway (AID 1346859; active = well fitted activation curve with a large enough effect in the signal ratio in the repeat runs, not every such curve was filed as active; the % refers to the signal ratio)
# Conditions: SBE-bla HEK293T, TGF-beta/Smad beta-lactamase reporter, 5 h; series mostly up to 76.8 µM
# How it was run: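 Fluorescence (ex 405 nm; em 460 and 530 nm) was read 2 h after LiveBLAzer FRET substrate at RT. The preceding compound treatment of overnight-plated SBE-bla HEK293T cells lasted 5 h at 37 C.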
row,SMILES,outcome
1,O=C(CC(=O)c1ccccc1)c1ccccc1,inactive
2,CC(C)=CCCC(C)CC=O (centres undefined),inactive
3,CN(c1nccc(=O)[nH]1)C1CCN(c2nc3ccccc3n2Cc2ccc(F)cc2)CC1,inactive
4,CC1(C)CCC(C)(C)c2cc(NC(=O)c3ccc(C(=O)O)cc3)ccc21,inactive
5,CCCCOC(=O)c1ccccc1C(=O)OCC(CC)CCCC (centres undefined),inactive
6,CCN(CC)C(C)CN1c2ccccc2Sc2ccccc21 (centres undefined),inactive
7,O=C(Nc1ccccc1)OCC(CN1CCCCC1)OC(=O)Nc1ccccc1 (centres undefined),inactive
8,CC(O)C1CCCCC1 (centres undefined),inactive
9,Cc1nc2ccccc2n1Cc1ccc(Cl)cc1,inactive
10,COCCCCCCCCOCCC[Si](C)(O[Si](C)(C)C)O[Si](C)(C)C,inactive
11,CCCCCCOC(=O)CCC,inactive
12,COCCO,inactive
13,C=C(C)C(=O)OCCN(C)C,inactive
14,CC(C)(C)c1ccc(S)cc1,inactive
15,CCOc1ccc2[nH]cc(C(=O)NCc3ccccc3)c(=O)c2n1,inactive
16,O=c1[nH]cnc2ccccc12,inactive
17,CCC(C)N(C)C(=O)c1cc2ccccc2c(-c2ccccc2Cl)n1 (centres undefined),inactive
18,Cc1ccccn1,inactive

row,SMILES,outcome
1,N#Cc1c(F)cccc1F,inactive
2,S=C(S)NCCNC(=S)S,inactive
3,CN(C)CC/C=C1\c2ccccc2COc2ccccc21,inactive
4,CC(=O)N(O)CCCCCNC(=O)CCC(=O)N(O)CCCCCNC(=O)CCC(=O)N(O)CCCCCN,inactive
5,O=S1(=O)c2cccc3cccc(c23)N1CCCN1CCN(c2ccc(F)cc2)CC1,inactive
6,C=CCCCCCC,inactive
7,O=C1CCCCCO1,inactive
8,CN(C)CC[C@@H](c1ccc(Br)cc1)c1ccccn1,inactive
9,FC(F)(F)C(F)(F)C(F)(F)C(F)(F)C(F)(F)C(F)(F)CCI,inactive
10,O=C(c1ccc(O)cc1)c1ccc(O)cc1,inactive
11,O=C(O)C(c1ccc(Cl)cc1)c1ccc(Cl)cc1,inactive
12,O=C(NS(=O)(=O)/C=C/c1cccs1)c1ccc(F)cc1Br,inactive
13,O=C(O)C1CCC(C(=O)O)CC1 (centres undefined),inactive
14,CC(=O)OC/C=C/c1ccccc1,inactive
15,c1ccc(-c2nc[nH]c2-c2ccccc2)cc1,inactive
16,CN1CCC(OC(c2ccccc2)c2ccccc2)CC1,inactive
17,CC(=O)OCCc1ccccc1,inactive
18,Cc1ccc(C(C)c2ccc(C)c(C)c2)cc1C,inactive

# Molecular target: Thyrotropin-releasing hormone receptor (Homo sapiens) (UniProt P34981)
# Sequence (P34981 whole entry, looked up): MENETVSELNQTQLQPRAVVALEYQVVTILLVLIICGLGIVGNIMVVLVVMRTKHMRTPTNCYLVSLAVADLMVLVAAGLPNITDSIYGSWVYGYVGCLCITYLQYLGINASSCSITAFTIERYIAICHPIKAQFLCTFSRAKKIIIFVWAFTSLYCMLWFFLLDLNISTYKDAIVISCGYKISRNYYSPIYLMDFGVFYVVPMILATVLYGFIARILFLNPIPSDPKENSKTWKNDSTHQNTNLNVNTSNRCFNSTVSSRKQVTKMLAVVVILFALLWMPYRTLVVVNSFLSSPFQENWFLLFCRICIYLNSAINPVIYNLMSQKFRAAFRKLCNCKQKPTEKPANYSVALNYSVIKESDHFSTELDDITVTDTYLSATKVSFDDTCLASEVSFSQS
# Assay: qHTS assay to identify small molecule antagonists of the thyrotropin-releasing hormone receptor (TRHR) signaling pathway (AID 1346877; active = well fitted inhibition curve with a large enough effect in the repeat runs, not every such curve was filed as active)
# Conditions: TRHR-HEK293, TRH-induced calcium fluorescence, antagonist mode; series mostly up to 51.3 µM
# How it was run: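 In this cell-based calcium flux format, HEK293 cells expressing TRHR received test compound for 5 min before the agonist TRH (1 nM final). Dye loading lasted 2 h at 37 °C.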
row,SMILES,outcome
1,CN(c1nccc(=O)[nH]1)C1CCN(c2nc3ccccc3n2Cc2ccc(F)cc2)CC1,inactive
2,CCCCOC(=O)c1ccccc1C(=O)OCC(CC)CCCC (centres undefined),inactive
3,O=C(Nc1ccccc1)OCC(CN1CCCCC1)OC(=O)Nc1ccccc1 (centres undefined),inactive
4,CC(O)C1CCCCC1 (centres undefined),inactive
5,COCCCCCCCCOCCC[Si](C)(O[Si](C)(C)C)O[Si](C)(C)C,inactive
6,CCCCCCOC(=O)CCC,inactive
7,COCCO,inactive
8,C=C(C)C(=O)OCCN(C)C,inactive
9,CC(C)(C)c1ccc(S)cc1,inactive
10,CCOc1ccc2[nH]cc(C(=O)NCc3ccccc3)c(=O)c2n1,inactive
11,CN1CCN(C2=Nc3ccccc3Sc3ccc(Cl)cc32)CC1,inactive
12,CCC(C)N(C)C(=O)c1cc2ccccc2c(-c2ccccc2Cl)n1 (centres undefined),inactive
13,Cc1ccccn1,inactive
14,N#Cc1c(F)cccc1F,inactive
15,CN(C)CC/C=C1\c2ccccc2COc2ccccc21,inactive
16,O=C(O)Cc1cc(I)c(Oc2ccc(O)c(I)c2)c(I)c1,inactive
17,CC(=O)N(O)CCCCCNC(=O)CCC(=O)N(O)CCCCCNC(=O)CCC(=O)N(O)CCCCCN,inactive
18,O=S1(=O)c2cccc3cccc(c23)N1CCCN1CCN(c2ccc(F)cc2)CC1,inactive
19,C=CCCCCCC,inactive
20,O=C1CCCCCO1,inactive
21,FC(F)(F)C(F)(F)C(F)(F)C(F)(F)C(F)(F)C(F)(F)CCI,inactive
22,O=C(c1ccc(O)cc1)c1ccc(O)cc1,inactive
23,O=C(O)C(c1ccc(Cl)cc1)c1ccc(Cl)cc1,inactive
24,O=C(NS(=O)(=O)/C=C/c1cccs1)c1ccc(F)cc1Br,inactive
25,O=C(O)C1CCC(C(=O)O)CC1 (centres undefined),inactive
26,CC(=O)OC/C=C/c1ccccc1,inactive
27,c1ccc(-c2nc[nH]c2-c2ccccc2)cc1,inactive
28,CN1CCC(OC(c2ccccc2)c2ccccc2)CC1,inactive
29,CC(=O)OCCc1ccccc1,inactive
30,Cc1ccc(C(C)c2ccc(C)c(C)c2)cc1C,inactive
